“And” between values parts separate entries of the source, which are not always exact repeats. Equal entries are not always repeated. Inconclusive results are not listed. More than one record can exist for a structure, and the calls need not agree. The source made the active and inactive calls. Unless noted, the call rests on the fitted dose curve; in most records, active means well fitted curve in the direction sought with a large enough effect in the repeat runs; inconclusive means weak or mixed curves; inactive means no such curve, though single readings can be large; an effect the other way counts as inactive or inconclusive.
Assays:
[1] = qHTS assay to identify small molecule antagonists of the estrogen related receptor (ERR) signaling pathway from Tox21 library - cell viability counter screen (AID 1224834); further: nearly all actives have a fitted effect of over 30% in size; further: potency means the concentration at half of the fitted maximal effect
Outline: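 Compounds in DMSO were pinned onto ERR cells that had been incubated for 6 h, and the plates were held at 37 C for 17.5 h. CellTiter-Fluor reagent was then added and fluorescence was measured after 30 min.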

[2] = biological target: Luciferin 4-monooxygenase (Photinus pyralis) (UniProt P08659); experiment: qHTS assay to identify small molecule inhibitors of firefly luciferase (AID 1224835); further: nearly all actives have a fitted effect of over 25% in size; further: potency means the concentration at half of the fitted maximal effect
Luciferin 4-monooxygenase (Photinus pyralis), sequence (P08659 whole entry, looked up): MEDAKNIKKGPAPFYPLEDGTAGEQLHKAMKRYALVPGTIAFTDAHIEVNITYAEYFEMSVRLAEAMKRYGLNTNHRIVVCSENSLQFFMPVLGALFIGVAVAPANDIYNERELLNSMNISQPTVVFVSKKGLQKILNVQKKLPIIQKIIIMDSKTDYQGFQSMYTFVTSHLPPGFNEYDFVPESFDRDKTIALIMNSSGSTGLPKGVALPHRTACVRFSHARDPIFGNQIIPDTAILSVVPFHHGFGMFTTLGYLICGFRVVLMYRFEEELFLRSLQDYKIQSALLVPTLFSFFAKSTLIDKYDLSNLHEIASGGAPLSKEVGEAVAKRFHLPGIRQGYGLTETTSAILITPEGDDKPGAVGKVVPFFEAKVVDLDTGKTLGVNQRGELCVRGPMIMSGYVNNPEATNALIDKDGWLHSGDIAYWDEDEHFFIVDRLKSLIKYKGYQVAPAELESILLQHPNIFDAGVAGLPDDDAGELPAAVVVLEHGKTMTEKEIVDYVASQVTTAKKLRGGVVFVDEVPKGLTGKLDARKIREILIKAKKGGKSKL
Outline: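 Inhibition of purified Photinus luciferase is measured by luminescence. Substrate levels (D-luciferin, ATP) sit at their KM values. Each compound is tested in a concentration series.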

[3] = qHTS assay to identify small molecule agonists of the constitutive androstane receptor (CAR) signaling pathway - cell viability counter screen (AID 1224836); further: nearly all actives have a fitted effect of over 45% in size
Outline: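 Fluorescence from CellTiter-Fluor indicates live cells after 23 h exposure. The human hepatoma line expresses hCAR and a CYP2B6-2.2kb reporter. Incubation medium contains 0.75 uM PK11195 (final).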

[4] = qHTS assay to identify small molecule antagonists of the constitutive androstane receptor (CAR) signaling pathway - cell viability counter screen (AID 1224837); further: nearly all actives have a fitted effect of over 45% in size
Outline: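 Cells are seeded, rested 4 hr at 37 C/5% CO2, dosed with compound (15-point series) and 50 nM CITCO, incubated a further 23 hr, and then CellTiter-Fluor reagent is added before fluorescence is read. The line is HepG2 with stable hCAR and CYP2B6-2.2kb.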

[5] = biological target: Nuclear receptor subfamily 1 group I member 3 (Homo sapiens) (UniProt Q14994); experiment: qHTS assay to identify small molecule antagonists of the constitutive androstane receptor (CAR) signaling pathway (AID 1224838);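 further: HepG2 cells stably expressing hCAR with CYP2B6 luciferase reporter stimulated by CITCO; nearly all actives have a fitted effect of over 40% in size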; further: potency means the concentration at half of the fitted maximal effect
Nuclear receptor subfamily 1 group I member 3 (Homo sapiens), sequence (Q14994 whole entry, looked up): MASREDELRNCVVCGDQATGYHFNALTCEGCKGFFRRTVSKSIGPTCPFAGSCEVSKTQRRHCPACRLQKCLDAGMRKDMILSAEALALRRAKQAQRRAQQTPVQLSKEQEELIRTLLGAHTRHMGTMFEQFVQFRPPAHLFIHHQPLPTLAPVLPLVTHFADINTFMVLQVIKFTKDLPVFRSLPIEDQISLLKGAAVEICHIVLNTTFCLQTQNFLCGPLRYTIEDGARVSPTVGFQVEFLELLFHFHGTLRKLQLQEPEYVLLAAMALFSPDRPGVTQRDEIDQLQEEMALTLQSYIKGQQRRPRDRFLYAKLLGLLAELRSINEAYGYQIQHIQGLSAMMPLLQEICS
Outline: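 Luminescence from a CYP2B6-2.2kb promoter reporter in hCAR-expressing HepG2 cells reflects CAR signaling. Cells received compounds at 15 concentrations and 50 nM CITCO (final), then incubated 24 h at 37 C/5% CO2.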

[6] = biological target: Nuclear receptor subfamily 1 group I member 3 (Homo sapiens) (UniProt Q14994); experiment: qHTS assay to identify small molecule agonists of the constitutive androstane receptor (CAR) signaling pathway (AID 1224839); further: nearly all actives have a fitted effect of over 15% in size; further: potency means the concentration at half of the fitted maximal effect;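 on activation: HepG2 cells stably carrying human CAR and a CYP2B6 luciferase reporter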
Outline: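 Stable hCAR/CYP2B6-2.2kb HepG2 line in DMEM with 10% FBS; compounds (15 concentrations) and 0.75 uM PK11195 final, 24 h at 37 C/5% CO2, then ONE-Glo luminescence after 30 min.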

[7] = qHTS assay to identify small molecule antagonists of the estrogen related receptor signaling pathway with the pleiotropic PPARgamma coactivator (PGC) from Tox21 10K library - cell viability counter screen (AID 1224840; active means well fitted cell-killing curve with a large enough effect in the repeat runs, not every such curve was filed as active; further: nearly all actives have a fitted effect of over 40% in size; further: potency means the concentration at half of the fitted maximal effect)
Outline: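 Cell viability is measured by CellTiter-Fluor fluorescence in PGC/ERR cells that receive compounds after a 6-hour attachment period and are then incubated 17.5 hours at 37 C.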

[8] = biological target: Thyrotropin receptor (Homo sapiens) (UniProt P16473); experiment: qHTS assay to identify small molecule agonists of the thyroid stimulating hormone receptor (TSHR) signaling pathway (AID 1224843; calls by dose curve; further: nearly all actives have a fitted effect of over 45% in size)
Thyrotropin receptor (Homo sapiens), sequence (P16473 whole entry, looked up): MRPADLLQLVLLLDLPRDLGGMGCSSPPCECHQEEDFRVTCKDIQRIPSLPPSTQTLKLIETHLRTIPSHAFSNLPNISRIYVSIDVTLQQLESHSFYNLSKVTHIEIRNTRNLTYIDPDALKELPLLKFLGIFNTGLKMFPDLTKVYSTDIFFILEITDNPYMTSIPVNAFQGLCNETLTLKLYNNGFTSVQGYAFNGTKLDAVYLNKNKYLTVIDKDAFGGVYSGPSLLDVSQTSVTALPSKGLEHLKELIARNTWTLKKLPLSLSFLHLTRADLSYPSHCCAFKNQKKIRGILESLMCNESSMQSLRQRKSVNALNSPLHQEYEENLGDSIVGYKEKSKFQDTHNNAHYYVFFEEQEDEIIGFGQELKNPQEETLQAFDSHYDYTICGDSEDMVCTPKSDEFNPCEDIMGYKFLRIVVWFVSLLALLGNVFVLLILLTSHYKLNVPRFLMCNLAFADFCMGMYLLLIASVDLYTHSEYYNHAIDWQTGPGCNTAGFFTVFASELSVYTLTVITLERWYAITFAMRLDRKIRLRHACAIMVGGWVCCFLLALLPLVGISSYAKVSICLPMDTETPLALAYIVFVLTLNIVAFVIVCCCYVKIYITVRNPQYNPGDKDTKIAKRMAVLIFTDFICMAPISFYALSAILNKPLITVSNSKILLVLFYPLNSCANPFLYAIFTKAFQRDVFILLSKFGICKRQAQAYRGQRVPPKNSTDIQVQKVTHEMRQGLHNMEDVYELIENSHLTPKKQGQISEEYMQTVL
Outline: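 Agonist activity read as cAMP rise via d2/cryptate HTRF competition, 1 h room-temperature detection, in HEK293 cells expressing TSHR. Fifteen-point titrations, each run in triplicate, with a 30 min room-temperature incubation beforehand.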

[9] = qHTS assay to identify small molecule agonists of the hypoxia (HIF-1) signaling pathway - cell viability counter screen (AID 1224844; calls by dose curve; further: nearly all actives have a fitted effect of over 50% in size; further: potency means the concentration at half of the fitted maximal effect)
Outline: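 Viability counter screen: HRE-bla ME-180 cells plated 5 hrs before compound addition, treated 17 hrs at 37C and 5% CO2, then CellTiter-Glo added after the FRET reporter read; luminescence after 30 min.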

[10] = qHTS assay to identify small molecule agonists of H2AX (AID 1224845; active means well fitted activation curve with a large enough effect in the signal ratio in the repeat runs, not every such curve was filed as active; the % refers to the signal ratio)
Outline: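 Phospho-H2AX Ser139 measured by HTRF (ex 320 nm; em 665 and 620 nm) after 24 hr antibody incubation. Compounds, 15 concentrations, 0.76% DMSO, were applied to CHO-K1 cells for 3hr at 37C before lysis.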

[11] = qHTS assay to identify small molecule agonists of H2AX - cell viability counter screen (AID 1224847; calls by dose curve; further: nearly all actives have a fitted effect of over 30% in size; further: potency means the concentration at half of the fitted maximal effect)
Outline: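 Viability of CHO-K1 (wild type) cells after 3 hr compound exposure was measured by CellTiter-Glo luminescence.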

[12] = qHTS RealTime-Glo MT Cell Viability Assay in HepG2 cells - 24 hour (AID 1224867); further: nearly all actives have a fitted effect of over 50% in size
Outline: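 HepG2 suspension premixed with RealTime-Glo reagents is plated at 600 cells per well and left 5 h at 37 C/5% CO2. Compounds in DMSO then go in, and bioluminescence reflecting viable cell number is recorded over 40 h.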

[13] = qHTS RealTime-Glo MT Cell Viability Assay in HEK293 cells - 32 hour (AID 1224868); further: nearly all actives have a fitted effect of over 50% in size; further: potency means the concentration at half of the fitted maximal effect
Outline: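 Reads taken at 0, 8, 16, 24, 32 and 40 h from the same wells. HEK293 cells (600/well) carried RealTime-Glo reagents from seeding, with compound added after a 5 h settle at 37 C.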

[14] = A CellTox Green Cytotoxicity Assay to monitor cytotoxicity in HEK293 cells - 0 hour (AID 1224869); further: nearly all actives have a fitted effect of over 50% in size
Outline: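 Dead-cell fluorescence measured kinetically: asymmetric cyanine dye, HEK293, 600 cells/well, 5 h settle, 23 nL cpd/DMSO, 37 C, reads 0–40 h every 8 h.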

[15] = qHTS assay to identify small molecule antagonists of the estrogen related receptor signaling pathway with the pleiotropic PPARgamma coactivator (PGC) from Tox21 10K library (AID 1224841; call rule not given here)
Outline: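 Cells stably carrying the PGC/ERR reporter, seeded at 2,000 per well, received pin-transferred compounds 6 h post-plating. Exposure lasted 18 h at 37 C. Signal: One-Glo luminescence.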

[16] = qHTS assay to identify small molecule agonists of the estrogen related receptor signaling pathway with the pleiotropic PPARgamma coactivator (PGC) from Tox21 10K library (AID 1224842); further: nearly all actives have a fitted effect of over 15% in size
Outline: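 Luminescence from One-Glo (30 min, room temperature) measured after PGC/ERR cells had 18 h at 37 C with pinned compound (23 nL in DMSO). Cells had been seeded at 2,000 per well and pre-incubated 6 h.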

[17] = qHTS assay to identify small molecule agonists of the hypoxia (HIF-1) signaling pathway (AID 1224846; active means well fitted activation curve with a large enough effect in the signal ratio in the repeat runs, not every such curve was filed as active; the % refers to the signal ratio)
Outline: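 Agonist mode reporter screen. ME-180 cells stably expressing bla under HRE control received test compounds in DMSO for 17 hrs (37C, 5% CO2), and beta-lactamase activity was then detected with the CCF4-AM FRET substrate.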

[18] = qHTS assay to identify small molecule antagonists of the estrogen related receptor (ERR) signaling pathway from Tox21 library (AID 1224848); further: nearly all actives have a fitted effect of over 50% in size; further: potency means the concentration at half of the fitted maximal effect
Outline: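 Luciferase luminescence (ONE-Glo, 30 min room temperature) was the read-out. Cells of the NTP-supplied ERR line, 2,000 per well, were given 6 h at 37 C before compound addition in DMSO and 18 h exposure at 37 C.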

[19] = qHTS assay to identify small molecule agonists of the estrogen related receptor (ERR) signaling pathway from Tox21 library (AID 1224849; calls by dose curve; further: nearly all actives have a fitted effect of over 15% in size); conditions: ERR reporter cell line, ONE-Glo luciferase, 18 h
Outline: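 Quantitative HTS in agonist format: NTP ERR cell line, compounds transferred in DMSO after 6 h plating, 18 h incubation at 37 C, ONE-Glo luminescence endpoint.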

[20] = qHTS assay to identify small molecule agonists of the estrogen related receptor signaling pathway with the pleiotropic PPARgamma coactivator (PGC) (AID 1224823)
Outline: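 Luminescence from One-Glo reagent (30 min, room temperature) was read after 18 h compound treatment at 37 C of PGC/ERR cells plated 6 h beforehand; compounds delivered in DMSO by pin tool.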
On the % scale 0 is the no-effect control and ±100 the full control effect.

Nc1nc2ncc(CNc3ccc(C(=O)N[C@@H](CCC(=O)O)C(=O)O)cc3)nc2c(=O)[nH]1
inactive: Potency [1] | Potency [2] | Potency [3] | Potency [4] | Potency [5] | Potency [6] | Potency [7] | Potency [8] | Potency [9] | Potency [10] | Potency [11] | Potency [12] | Potency [13] | Potency [14]

C=C1C2CCC(C2)C1(C)C (stereo not given)
inactive: Potency [1] | Potency [2] | Potency [3] | Potency [4] | Potency [5] | Potency [6] | Potency [7] | Potency [15] | Potency [16] | Potency [8] | Potency [9] | Potency [10] | outcome [17] | Potency [11] | Potency [18] | activity change, positive = activation ([19]; at 92.4 µM (top of the series)) 0.557% and 4.73% | Potency [12] | Potency [13] | Potency [14]

Cc1cc(O)c2c(c1)C(=O)c1cc(O)cc(O)c1C2=O
inactive: Potency [20] | Potency [4] | Potency [5] | Potency [7] | Potency [15] | Potency [16] | Potency [8] | Potency [9] | outcome [17] | activity change, positive = activation ([19]; at 42.5 µM (top of the series)) -4% | activity change, positive = activation ([19]; at 92.4 µM (top of the series)) -40.4% | Potency [12] | Potency [14]
inactive and 54.5 µM (active): Potency [18]
active: Potency [1] 27.3 µM | Potency [6] 48.6 µM | Potency [11] 55.4 µM and 80 µM

CC(C)(C)C(=O)C1C(=O)c2ccccc2C1=O
48.1 µM (active) and inactive: Potency [7]
inactive: Potency [5] | Potency [8] | Potency [9] | outcome [17] | Potency [12] | Potency [14]
active: Potency [1] 60.5 µM and 43.3 µM | Potency [2] 31.4 µM | Potency [11] 88.9 µM and 56.6 µM

O=C(c1cc(O)c(O)c(O)c1)c1ccc(O)c(O)c1O
active: Potency [1] 54.3 µM and 54.5 µM
inactive: Potency [3] | Potency [4] | Potency [5] | Potency [6] | Potency [7] | Potency [15] | Potency [16] | Potency [9] | outcome [17] | Potency [11] | Potency [18] | activity change, positive = activation ([19]; at 42.5 µM (top of the series)) -6.33% | activity change, positive = activation ([19]; at 92.4 µM (top of the series)) -10.5% and -15.9% | Potency [12] | Potency [14]

CCCCC(CC)C(=O)OCCOCCOCCOC(=O)C(CC)CCCC (stereo not given)
inactive: Potency [1] | Potency [3] | Potency [4] | Potency [5] | Potency [6] | Potency [7] | Potency [15] | Potency [16] | Potency [9] | Potency [10] | outcome [17] | Potency [11] | Potency [18] | activity change, positive = activation ([19]; at 92.4 µM (top of the series)) -11.1% and 0.258% | Potency [12] | Potency [14]

COC(=O)c1ccc(C(=O)OC)cc1
32.1 µM (active) and inactive: Potency [2]
24.7 µM (active) and inactive: Potency [1] | Potency [7]
inactive: Potency [6] | Potency [8] | Potency [10] | outcome [17] | Potency [11] | Potency [12] | Potency [14]
39.4 µM (active) and inactive: Potency [13]
6.95 µM (active) and inactive: Potency [5]
4.96 µM (active) and inactive: Potency [9]

From PubChem BioAssay (Tox21)
